The supplement of paper PMC10849652
Targets with a hit are over-represented here; the source holds about 7,900 in all. About 0.6% of all pairs of compound and target were hits.

Legend:
Assay in all cases: log2 fold change, soluble protein after heating vs DMSO (PISA); higher = thermal stabilisation; K562 cells, 10 uM, 30 min; active = over 0.2 and 3.5 SD of the protein, either way, in both replicates (recomputed)
[1] = compound: CC1=C(C=C(C=C1)NC(=O)C2=CC(=CC=C2)C(C)(C)C#N)NC3=CC4=C(C=C3)N=CN(C4=O)C
How it was run: (§1)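 K562 cells at 2×10^6 cells/mL were given 10 μM compound for 30 min. Aliquots then went through 3 min of heating across 48°C-58°C, were pooled, and were extracted in PBS with 0.5% NP-40 at 4°C, and the supernatant after 21,000xg for 90 min was quantified by TMTpro 16plex LC-MS/MS with channel sums equalised. Thermal stability relative to control samples, from duplicates, is given as log2 fold change.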

[2] = compound: CC1=C(C=C(C=C1)NC(=O)C2=CC(=CC=C2)N(C)C)NC(=O)C3=CC=C(C=C3)O
How it was run: as §1

[3] = compound: CC1=CC=C(C=C1)SC2=C3C=C(SC3=CN=C2)C(=O)N
How it was run: as §1

[4] = compound: CC1=NC(=CC=C1)C2=C(N=C(N2)C(C)(C)C)C3=CC4=NC=CN=C4C=C3
How it was run: as §1

[5] = compound: CCCCN(Cc1ccc(C(=O)NO)cc1)C(=O)Nc1ccccc1 [Nexturastat A]
How it was run: as §1

[6] = compound: CCCS(=O)(=O)Nc1ccc(F)c(C(=O)c2c[nH]c3ncc(-c4ccc(Cl)cc4)cc23)c1F [vemurafenib]
How it was run: as §1

[7] = compound: CCCS(=O)(=O)Nc1ccc(F)c(C(=O)c2c[nH]c3ncc(Cl)cc23)c1F
How it was run: as §1

[8] = compound: CCCc1cc(C)[nH]c(=O)c1CNC(=O)c1cc(-c2ccnc(N3CCN(C)CC3)c2)cc2c1cnn2C(C)C
How it was run: as §1

[9] = compound: CCN(CC)Cc1ccc2cc(COC(=O)Nc3ccc(C(=O)NO)cc3)ccc2c1 [givinostat]
How it was run: as §1

[10] = compound: CCN(CCCOc1ccc2c(Nc3cc(CC(=O)Nc4cccc(F)c4)[nH]n3)ncnc2c1)CCOP(=O)(O)O [barasertib]
How it was run: as §1

[11] = compound: CC[C@@H]1C(=O)N(C)c2cnc(Nc3ccc(C(=O)NC4CCN(C)CC4)cc3OC)nc2N1C1CCCC1
How it was run: as §1

[12] = compound: CC[C@@H]1C(=O)N(C)c2cnc(Nc3ccc(C(=O)N[C@H]4CC[C@H](N5CCN(CC6CC6)CC5)CC4)cc3OC)nc2N1C(C)C [volasertib]
How it was run: as §1

[13] = compound: CC[C@H](C)N1C=C(C2=C(C=C(C=C21)C3=CN=C(C=C3)N4CCNCC4)C(=O)NCC5=C(C=C(NC5=O)C)C)C
How it was run: as §1

[14] = compound: CC[C@H](C)[C@@H](C(=O)N[C@@H]([C@@H](C)O)C(=O)N[C@@H](CC(C)C)C(=O)[C@]1(CO1)C)NC(=O)[C@H]([C@@H](C)CC)N(C)C(=O)C [epoxomicin]
How it was run: as §1

[15] = compound: CCn1c(C(=O)N(C2CC2)C2CC2)cc2c3c(ncn3C)c(Nc3cc(C)n(C)n3)nc21
How it was run: as §1

[16] = compound: CCn1cc(-c2ccnc3[nH]c(-c4cccc(CN(C)C)c4)cc23)c(-c2ccc(NC(=O)N(C)C)cc2)n1
How it was run: as §1

[17] = compound: CN(C)CC(=O)Nc1ccc2[nH]c(=O)c3ccccc3c2c1
How it was run: as §1

[18] = compound: CN(CCOC1=CC=C(C=C1)C[C@H]2C(=O)NC(=O)S2)C3=CC=CC=N3 (racemic) [rosiglitazone]
How it was run: as §1

[19] = compound: CN1C2=C(C3=C1C(=O)N(N=C3)CC4=CC(=CC=C4)N)SC(=C2)S(=O)C
How it was run: as §1

[20] = compound: CN1CCC(CNc2ccc3ncc(-c4cccc(OC(F)(F)F)c4)n3n2)CC1
How it was run: as §1

Measured: log2 fold change

PFAS (UniProt O15067)
inactive: [1] -0.056 | [2] -0.119 | [3] 0.172 | [4] 0.002 | [5] -0.081 | [6] 0.032 | [7] -0.003 | [8] -0.039 | [9] 0.05 | [10] 0.061 | [11] -0.04 | [12] -0.124 | [13] 0.113 | [14] -0.016 | [15] -0.218 | [16] -0.069 | [17] 0.031 | [18] -0.003 | [19] -0.241 | [20] -0.001

PLCG1 isoform 2 (UniProt P19174)
UniProt P19174, sequence (P19174 whole entry, looked up): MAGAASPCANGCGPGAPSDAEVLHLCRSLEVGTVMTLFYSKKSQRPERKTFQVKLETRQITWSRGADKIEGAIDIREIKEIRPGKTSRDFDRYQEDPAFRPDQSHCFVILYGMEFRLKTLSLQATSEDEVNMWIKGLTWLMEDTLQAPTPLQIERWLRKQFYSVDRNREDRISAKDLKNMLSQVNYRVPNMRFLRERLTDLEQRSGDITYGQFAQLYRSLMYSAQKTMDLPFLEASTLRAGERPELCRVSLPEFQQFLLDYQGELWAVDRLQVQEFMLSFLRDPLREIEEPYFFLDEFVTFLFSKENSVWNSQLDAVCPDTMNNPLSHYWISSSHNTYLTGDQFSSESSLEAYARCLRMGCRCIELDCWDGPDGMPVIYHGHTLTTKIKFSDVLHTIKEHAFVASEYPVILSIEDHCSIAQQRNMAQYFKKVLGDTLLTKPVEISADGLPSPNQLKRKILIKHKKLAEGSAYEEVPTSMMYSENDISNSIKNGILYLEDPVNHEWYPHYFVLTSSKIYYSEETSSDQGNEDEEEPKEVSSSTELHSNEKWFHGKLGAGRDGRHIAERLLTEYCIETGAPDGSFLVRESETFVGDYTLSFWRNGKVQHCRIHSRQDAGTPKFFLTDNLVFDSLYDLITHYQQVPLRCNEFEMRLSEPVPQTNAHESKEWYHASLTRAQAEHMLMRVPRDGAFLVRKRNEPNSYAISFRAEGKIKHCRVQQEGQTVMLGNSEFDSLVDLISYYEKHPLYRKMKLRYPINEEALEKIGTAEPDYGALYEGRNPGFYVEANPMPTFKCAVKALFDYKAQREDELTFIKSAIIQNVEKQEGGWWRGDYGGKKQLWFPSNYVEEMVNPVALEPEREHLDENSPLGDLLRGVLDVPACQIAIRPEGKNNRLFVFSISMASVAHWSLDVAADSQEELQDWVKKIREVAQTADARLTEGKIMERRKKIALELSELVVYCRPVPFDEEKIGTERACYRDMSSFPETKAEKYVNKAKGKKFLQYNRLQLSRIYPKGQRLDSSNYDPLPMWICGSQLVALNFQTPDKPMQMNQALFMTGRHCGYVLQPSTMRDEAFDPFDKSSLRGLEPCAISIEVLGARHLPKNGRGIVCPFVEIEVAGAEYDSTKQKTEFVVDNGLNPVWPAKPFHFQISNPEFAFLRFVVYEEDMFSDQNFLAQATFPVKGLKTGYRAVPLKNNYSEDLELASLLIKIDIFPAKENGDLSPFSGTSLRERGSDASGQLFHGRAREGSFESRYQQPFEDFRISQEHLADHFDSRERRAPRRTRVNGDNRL
active: [20] -0.412
inactive: [1] 0.045 | [2] -0.011 | [3] 0.039 | [4] -0.012 | [5] 0.019 | [6] 0.003 | [7] 0.079 | [8] -0.019 | [9] -0.013 | [10] 0.031 | [11] -0.031 | [12] -0.25 | [13] 0.05 | [14] 0.014 | [15] -0.097 | [16] -0.187 | [17] 0.085 | [18] 0.09 | [19] 0.083

PPP1CA (UniProt P62136)
inactive: [1] -0.024 | [2] -0.019 | [3] -0.071 | [4] 0.164 | [5] -0.09 | [6] -0.023 | [7] -0.05 | [8] 0 | [9] -0.009 | [10] 0.035 | [11] -0.014 | [12] -0.061 | [13] 0.003 | [14] 0.02 | [15] 0.011 | [16] -0.041 | [17] -0.033 | [18] 0.015 | [19] -0.077 | [20] 0.011

PDS5A (UniProt Q29RF7)
inactive: [1] 0.093 | [2] -0.109 | [3] 0.012 | [4] 0.12 | [5] 0.057 | [6] 0.143 | [7] 0.294 | [8] 0 | [9] 0.208 | [10] 0.275 | [11] -0.213 | [12] -0.447 | [13] 0.137 | [14] 0.29 | [15] -0.086 | [16] 0.012 | [17] -0.107 | [18] 0.246 | [19] 0.042 | [20] -0.203

PIR (UniProt O00625)
UniProt O00625, sequence (O00625 whole entry, looked up): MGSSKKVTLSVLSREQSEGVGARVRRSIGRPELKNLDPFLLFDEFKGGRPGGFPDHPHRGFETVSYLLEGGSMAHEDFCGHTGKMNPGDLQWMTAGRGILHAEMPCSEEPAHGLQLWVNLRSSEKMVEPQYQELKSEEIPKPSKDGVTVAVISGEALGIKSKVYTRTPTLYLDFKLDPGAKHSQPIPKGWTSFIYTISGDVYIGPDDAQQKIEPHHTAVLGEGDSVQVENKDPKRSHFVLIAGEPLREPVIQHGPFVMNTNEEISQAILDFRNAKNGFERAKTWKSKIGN
active: [2] 0.325
inactive: [1] -0.063 | [3] 0.002 | [4] -0.035 | [5] -0.053 | [6] 0.03 | [7] 0.122 | [8] 0.085 | [9] -0.146 | [10] 0.007 | [11] -0.041 | [12] -0.069 | [13] -0.028 | [14] 0.034 | [15] 0.097 | [16] -0.006 | [17] 0.031 | [18] 0.02 | [19] -0.06 | [20] -0.052

POLR2A (UniProt P24928)
inactive: [1] -0.009 | [2] -0.049 | [3] 0.064 | [4] 0.018 | [5] 0.001 | [6] 0.002 | [7] 0.071 | [8] -0.023 | [9] -0.024 | [10] 0.024 | [11] 0.093 | [12] -0.034 | [13] 0.006 | [14] 0.004 | [15] -0.058 | [16] 0.022 | [17] 0.041 | [18] 0.007 | [19] -0.052 | [20] 0.156

PTP4A1 (UniProt Q93096)
UniProt Q93096, sequence (Q93096 whole entry, looked up): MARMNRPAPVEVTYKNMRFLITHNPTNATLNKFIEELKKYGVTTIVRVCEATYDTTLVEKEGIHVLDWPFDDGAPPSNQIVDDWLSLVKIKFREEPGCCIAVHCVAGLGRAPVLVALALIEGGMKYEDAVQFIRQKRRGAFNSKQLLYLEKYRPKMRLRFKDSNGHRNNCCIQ
inactive: [1] -0.007 | [2] -0.005 | [3] 0.023 | [4] 0.023 | [5] 0.002 | [6] 0 | [7] 0.062 | [8] -0.024 | [9] -0.003 | [10] 0.035 | [11] 0.025 | [12] 0.019 | [13] 0.036 | [14] 0.065 | [15] 0.029 | [16] -0.055 | [17] -0.044 | [18] -0.011 | [19] -0.043 | [20] 0.022

PSMC3 (UniProt P17980)
UniProt P17980, sequence (P17980 whole entry, looked up): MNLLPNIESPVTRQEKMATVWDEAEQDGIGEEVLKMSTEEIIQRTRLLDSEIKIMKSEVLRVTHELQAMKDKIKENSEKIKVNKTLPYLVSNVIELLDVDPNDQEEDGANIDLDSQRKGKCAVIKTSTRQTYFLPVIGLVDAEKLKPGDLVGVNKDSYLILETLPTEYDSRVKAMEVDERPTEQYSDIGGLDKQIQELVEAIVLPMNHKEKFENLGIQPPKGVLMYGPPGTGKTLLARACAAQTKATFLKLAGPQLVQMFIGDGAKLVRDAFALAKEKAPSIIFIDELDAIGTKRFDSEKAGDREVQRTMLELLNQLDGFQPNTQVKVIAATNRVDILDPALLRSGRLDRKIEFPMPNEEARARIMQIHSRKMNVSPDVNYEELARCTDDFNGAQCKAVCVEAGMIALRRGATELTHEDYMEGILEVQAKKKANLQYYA
inactive: [1] 0.013 | [2] 0.02 | [3] -0.024 | [4] -0.051 | [5] 0.034 | [6] -0.063 | [7] -0.055 | [8] 0.002 | [9] -0.034 | [10] -0.059 | [11] 0.032 | [12] 0.179 | [13] -0.021 | [15] -0.028 | [16] 0.079 | [17] -0.031 | [18] -0.038 | [19] 0.021 | [20] 0.018
active: [14] -0.319

PELO (UniProt Q9BRX2)
inactive: [1] -0.005 | [2] -0.051 | [3] 0.042 | [4] -0.039 | [5] 0.161 | [6] -0.13 | [7] 0.007 | [8] 0.055 | [9] 0.192 | [10] 0.045 | [11] -0.017 | [12] -0.387 | [13] 0.09 | [14] -0.058 | [15] -0.068 | [16] 0.007 | [17] -0.017 | [18] 0.085 | [19] 0.138 | [20] -0.312

POLA1 (UniProt P09884)
active: [12] -0.466
inactive: [1] -0.001 | [2] -0.029 | [3] -0.003 | [4] 0.052 | [5] -0.064 | [6] 0.064 | [7] 0.053 | [8] 0.024 | [9] 0.093 | [10] 0.098 | [11] -0.048 | [13] 0.059 | [14] 0.045 | [15] -0.014 | [16] -0.089 | [17] 0.032 | [18] 0.046 | [19] -0.012 | [20] -0.163

POLR2K (UniProt P53803)
inactive: [1] -0.036 | [2] 0.065 | [3] 0.056 | [4] 0.024 | [5] -0.162 | [6] -0.001 | [7] -0.024 | [8] 0.075 | [9] -0.137 | [10] 0.023 | [11] -0.259 | [12] -0.002 | [13] -0.05 | [14] -0.032 | [15] 0.144 | [16] -0.049 | [17] 0.05 | [18] -0.059 | [19] -0.02 | [20] 0.05

PPT1 (UniProt P50897)
UniProt P50897, sequence (P50897 whole entry, looked up): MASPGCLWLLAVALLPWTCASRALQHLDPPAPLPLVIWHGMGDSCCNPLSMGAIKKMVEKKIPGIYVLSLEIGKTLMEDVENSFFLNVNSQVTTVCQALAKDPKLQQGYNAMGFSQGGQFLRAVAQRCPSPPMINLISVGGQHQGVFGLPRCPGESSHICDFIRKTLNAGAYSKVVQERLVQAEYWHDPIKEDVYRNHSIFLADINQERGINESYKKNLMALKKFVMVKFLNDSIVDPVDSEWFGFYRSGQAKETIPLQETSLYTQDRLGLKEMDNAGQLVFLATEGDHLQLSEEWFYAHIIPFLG
active: [11] -1.41 | [12] -1.9 | [20] -0.925
inactive: [1] -0.017 | [2] 0.009 | [3] 0.046 | [4] 0.013 | [5] -0.081 | [6] 0 | [7] -0.003 | [8] -0.107 | [9] -0.022 | [10] -0.017 | [13] -0.041 | [14] 0.014 | [15] 0.015 | [16] 0.01 | [17] -0.009 | [18] -0.008 | [19] -0.035

PIP4K2B (UniProt P78356)
inactive: [1] -0.055 | [2] -0.048 | [3] 0.033 | [4] 0.026 | [5] -0.088 | [6] 0.045 | [7] 0.02 | [8] 0.039 | [9] -0.076 | [10] 0.004 | [13] -0.089 | [14] 0.015 | [15] -0.036 | [16] -0.054 | [17] 0.029 | [18] 0.005 | [19] 0.172 | [20] 0.231
active: [11] 0.573 | [12] 0.776

PPM1G (UniProt O15355)
UniProt O15355, sequence (O15355 whole entry, looked up): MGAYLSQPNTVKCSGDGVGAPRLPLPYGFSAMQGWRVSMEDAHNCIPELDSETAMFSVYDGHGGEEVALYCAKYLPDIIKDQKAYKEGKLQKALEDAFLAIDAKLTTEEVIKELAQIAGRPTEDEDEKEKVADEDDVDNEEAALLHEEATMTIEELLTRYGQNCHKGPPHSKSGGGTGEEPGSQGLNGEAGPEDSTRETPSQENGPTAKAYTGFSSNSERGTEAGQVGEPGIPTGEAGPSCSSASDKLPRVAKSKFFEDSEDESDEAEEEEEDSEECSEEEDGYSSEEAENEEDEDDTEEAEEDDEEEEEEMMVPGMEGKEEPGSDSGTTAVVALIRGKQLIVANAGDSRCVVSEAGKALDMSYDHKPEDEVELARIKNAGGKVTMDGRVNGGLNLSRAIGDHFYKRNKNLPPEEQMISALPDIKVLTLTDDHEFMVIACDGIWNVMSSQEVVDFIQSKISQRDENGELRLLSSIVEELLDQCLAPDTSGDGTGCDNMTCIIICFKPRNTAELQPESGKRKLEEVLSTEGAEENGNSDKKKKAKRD
active: [12] -0.381
inactive: [1] 0.087 | [2] -0.04 | [3] -0.031 | [4] 0.048 | [5] -0.053 | [6] 0.112 | [7] 0.13 | [8] 0.067 | [9] 0.17 | [10] 0.052 | [11] -0.208 | [13] 0.066 | [14] 0.087 | [15] -0.001 | [16] -0.073 | [17] 0.098 | [18] 0.089 | [19] 0.017 | [20] -0.025

POLR3K (UniProt Q9Y2Y1)
UniProt Q9Y2Y1, sequence (Q9Y2Y1 whole entry, looked up): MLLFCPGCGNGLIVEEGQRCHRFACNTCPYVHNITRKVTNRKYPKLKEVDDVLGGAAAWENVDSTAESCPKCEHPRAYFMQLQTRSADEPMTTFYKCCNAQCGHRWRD
inactive: [1] -0.028 | [2] 0.098 | [3] 0 | [4] -0.014 | [5] -0.04 | [6] -0.067 | [7] -0.066 | [8] -0.038 | [9] -0.013 | [10] 0.003 | [11] -0.077 | [12] 0.056 | [13] -0.018 | [14] 0.067 | [15] -0.061 | [16] 0.038 | [17] -0.048 | [18] -0.045 | [19] -0.012 | [20] -0.01

PSME4 (UniProt Q14997)
UniProt Q14997, sequence (Q14997 whole entry, looked up): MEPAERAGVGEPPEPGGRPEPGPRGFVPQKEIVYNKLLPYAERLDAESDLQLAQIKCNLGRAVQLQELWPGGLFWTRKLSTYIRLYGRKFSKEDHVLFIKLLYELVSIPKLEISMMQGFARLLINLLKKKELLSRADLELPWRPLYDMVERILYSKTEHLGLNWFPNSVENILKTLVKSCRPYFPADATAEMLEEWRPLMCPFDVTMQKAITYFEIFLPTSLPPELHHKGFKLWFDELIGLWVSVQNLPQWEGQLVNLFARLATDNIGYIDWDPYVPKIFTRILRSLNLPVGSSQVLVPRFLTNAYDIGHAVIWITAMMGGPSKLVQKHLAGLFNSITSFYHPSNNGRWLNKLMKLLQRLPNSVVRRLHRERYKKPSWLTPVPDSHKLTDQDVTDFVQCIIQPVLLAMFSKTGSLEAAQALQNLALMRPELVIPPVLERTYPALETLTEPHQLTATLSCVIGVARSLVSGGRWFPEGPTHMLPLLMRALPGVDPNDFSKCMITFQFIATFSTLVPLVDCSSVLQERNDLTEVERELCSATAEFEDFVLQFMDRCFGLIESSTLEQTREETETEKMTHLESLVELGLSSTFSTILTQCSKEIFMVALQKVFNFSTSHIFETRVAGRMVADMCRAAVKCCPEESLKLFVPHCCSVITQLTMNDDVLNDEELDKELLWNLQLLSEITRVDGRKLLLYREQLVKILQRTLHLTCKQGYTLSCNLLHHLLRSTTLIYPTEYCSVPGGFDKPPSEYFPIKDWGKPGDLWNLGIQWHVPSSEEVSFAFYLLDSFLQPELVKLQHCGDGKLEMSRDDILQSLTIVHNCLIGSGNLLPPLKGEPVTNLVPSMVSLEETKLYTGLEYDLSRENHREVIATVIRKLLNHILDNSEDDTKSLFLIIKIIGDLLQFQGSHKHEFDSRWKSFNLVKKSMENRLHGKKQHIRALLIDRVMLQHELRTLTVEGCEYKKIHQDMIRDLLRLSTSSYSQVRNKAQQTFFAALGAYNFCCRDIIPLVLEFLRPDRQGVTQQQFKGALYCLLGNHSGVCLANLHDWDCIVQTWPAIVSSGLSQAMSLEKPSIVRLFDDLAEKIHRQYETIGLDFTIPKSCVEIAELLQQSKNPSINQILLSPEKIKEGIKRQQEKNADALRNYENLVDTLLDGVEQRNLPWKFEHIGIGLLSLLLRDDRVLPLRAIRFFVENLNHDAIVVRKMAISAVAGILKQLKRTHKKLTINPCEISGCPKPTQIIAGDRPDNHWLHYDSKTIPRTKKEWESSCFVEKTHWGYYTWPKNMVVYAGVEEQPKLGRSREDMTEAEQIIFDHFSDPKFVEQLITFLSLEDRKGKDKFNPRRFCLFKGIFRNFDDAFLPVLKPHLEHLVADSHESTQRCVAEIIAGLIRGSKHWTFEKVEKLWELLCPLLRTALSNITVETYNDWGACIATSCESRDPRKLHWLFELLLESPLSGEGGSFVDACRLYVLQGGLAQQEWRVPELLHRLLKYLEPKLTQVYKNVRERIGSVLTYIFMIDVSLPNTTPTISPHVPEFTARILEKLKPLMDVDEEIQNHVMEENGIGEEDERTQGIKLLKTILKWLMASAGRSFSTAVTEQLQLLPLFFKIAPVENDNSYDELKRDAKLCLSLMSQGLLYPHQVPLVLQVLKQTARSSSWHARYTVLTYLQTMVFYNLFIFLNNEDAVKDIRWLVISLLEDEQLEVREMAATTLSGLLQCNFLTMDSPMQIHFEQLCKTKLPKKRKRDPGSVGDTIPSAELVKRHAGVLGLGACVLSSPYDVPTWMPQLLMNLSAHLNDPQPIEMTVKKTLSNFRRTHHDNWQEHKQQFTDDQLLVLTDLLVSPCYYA
inactive: [1] 0.017 | [2] -0.02 | [3] -0.024 | [4] -0.017 | [5] -0.034 | [6] -0.014 | [7] -0.005 | [8] -0.043 | [9] 0.022 | [10] -0.007 | [11] 0.076 | [12] 0.038 | [13] 0.04 | [15] -0.014 | [16] -0.069 | [17] 0.02 | [18] 0.053 | [19] 0.001 | [20] -0.137
active: [14] 0.35
